ROS inducer: cancer cell ROS induction | actives 2% (n = 46,000) | U2OS ROS induction, H2DCF-DA fluorescence | AID 624156 | ROS induction (% of piperlongumine), % at 10 µM; in the data active = ROS induction above about 79%, passing the limit was not always enough;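 note: 0% = DMSO vehicle median and 100% = reference compound median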
YB-1 expression: YB-1 expression inhibition | actives 0.37% (n = 30,000) | AID 434959 | U2OS, qRT-PCR YB-1 vs CDIP delta delta Cp, 16 h; stronger effect = higher value; zero = DMSO, each unit about twofold | delta delta Cp (YB-1 minus CDIP) (no concentration beside the values);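 active = delta delta Cp rounded down to an integer at or above 3, about 3 SD of DMSO wells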;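 note: higher means less YB-1 transcript or more CDIP transcript relative to DMSO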
The depositor's hits bear a star; ? = inconclusive; / = no result shown. Compounds with a hit are over-represented: about 2.1% of the library has one in this group of screens.

SMILES | ROS inducer | YB-1 expression
CC(C)(c1ccccc1)c1cc(CN2CCOCC2)c(O)c(CN2CCOCC2)c1 | 16 | 0.48
CCC(C)NC(=O)c1csc2c1CCCC2 (stereo unspecified) | 41 | /
C=CC(C)(C)[C@@]12C[C@H]3C(=O)Nc4ccccc4C(=O)N3[C@@H]1Nc1ccccc12 | 3 | -0.54
COC(=O)C1=C(C)N(c2ccc(F)cc2)/C(=C/c2ccco2)C1=O | 5 | /
O=C(O)c1c(CNC2CCCc3ccccc32)c2ccccc2n1Cc1ccc(F)cc1Cl (stereo unspecified) | -9 | /
S=C1NCN(C2CCCCC2)CN1 | -2 | 0.44
Nc1ncnc2c1cnn2-c1ccccc1 | 35 | 3.9*
CC(C)(CN=C1NS(=O)(=O)c2ccccc21)CNC(=O)c1ccccc1Cl | 0 | /
COc1ccc([Si](C)(C)[C@H]2[C@H](CCn3cc(CCO)nn3)O[C@@]3(C(=O)N(Cc4ccc(N5CCC5=O)cc4)c4ccccc43)[C@@H]2C)cc1 | 80* | -0.057
CCCc1cc2c(cc1NC(=O)C(C)(C)C(=O)Nc1cc3c(cc1CCC)OCO3)OCO2 | -9 | /
CCOC(=O)C1=CN(c2ccc(C)c(C)c2)C=C(C(=O)OCC)C1c1ccccc1F | 96* | /
O=C(NCCC1=CCCCC1)c1sc2ccccc2c1Cl | 11 | /
Cc1cc(C)c(NC(=O)CN(c2ccc(Cl)cc2C)S(C)(=O)=O)c(C)c1 | -8 | /
C[C@H]1CN([C@@H](C)CO)C(=O)Cc2cc(NC(=O)Cc3cn(C)c4ccccc34)ccc2O[C@H]1CN(C)Cc1ccc(C(=O)Nc2ccccc2N)cc1 | 26 | -0.55
CCc1ccc(/C=c2\sc3nc(C4COc5ccccc5O4)nn3c2=O)cc1 (stereo unspecified) | -6 | /
Cn1ccnc1Sc1cnc(SCC(=O)c2ccc(Cl)cc2)nc1-c1ccccc1 | 62 | /
CCn1c(SCC(=O)Nc2cccc(OC)c2)nnc1-c1cccc(C)c1 | 7 | /
CS(=O)(=O)N(CC(=O)Nc1c(F)cccc1F)c1cccc(Cl)c1Cl | 6 | /
COCCOC(=O)N1C(=O)[C@@]2(c3cc(C#CC4=CCCCC4)ccc31)[C@H](C(=O)N1CCN(c3ncccn3)CC1)[C@H]1C(=O)O[C@H](c3ccccc3)[C@H](c3ccccc3)N1[C@@H]2c1ccccc1OCCO | 128* | -0.5
CCOc1ccc(CNC(=O)c2cc(=O)[nH]c3ccccc23)cc1 | -2 | /
COc1ccc([Si](C)(C)[C@H]2[C@H](CCO)O[C@@]3(C(=O)N(Cc4cccc(NC(C)=O)c4)c4ccccc43)[C@@H]2C)cc1 | ? | 0.29
COc1ccc(N2CCN(C(=O)c3ccc(C#CC4(O)CCCCC4)cc3)CC2)cc1 | -12 | /
CCOC(=O)c1ccccc1NC(=O)C12CC3CC(CC(C3)C1)C2 | 19 | /
O=C(CSc1nnnn1-c1ccccc1)Nc1cc(Cl)ccc1C(=O)O | 154* | /
C[C@H]1CN([C@@H](C)CO)C(=O)Cc2cc(NC(=O)Cc3cn(C)c4ccccc34)ccc2O[C@H]1CN(C)Cc1ccc(Oc2ccccc2)cc1 | 0 | 0.014
SMILES | ROS inducer | YB-1 expression
C[C@@H]1CCCCO[C@@H](CN(C)C(=O)Nc2cccc3ccccc23)[C@@H](C)CN([C@H](C)CO)C(=O)c2cc(NC(=O)Cc3ccccc3)ccc2O1 | 177* | 0.2
COc1ccc(C(=O)Nc2ccccc2C(=O)NC(C(=O)O)C(C)C)cc1 (stereo unspecified) | -12 | /
CC(=O)Oc1ccc(C(=O)Nc2ccc(F)cc2F)cc1 | -10 | /
NC(=O)CSc1ccc(-c2cccs2)nn1 | -20 | /
COc1ccc([Si](C)(C)[C@@H]2[C@@H](CCO)O[C@]3(C(=O)N(Cc4cccc(N5CCOC5=O)c4)c4ccccc43)[C@H]2C)cc1 | 101* | -0.31
C[C@@H]1CCCCO[C@@H](CN(C)Cc2ccc(C(F)(F)F)cc2)[C@@H](C)CN([C@H](C)CO)C(=O)c2cc(NC(=O)CCC(F)(F)F)ccc2O1 | 155* | 0.14
CC1CCc2nn(CC(=O)N3CCCC3)cc2C1 (stereo unspecified) | -6 | /
O=C(CCN1C(=O)c2ccccc2C1=O)Nc1ccc(S(=O)(=O)Nc2nccs2)cc1 | 2 | /
O=C1O[C@@H](c2ccccc2)[C@@H](c2ccccc2)N2[C@@H](c3ccc(OCCO)cc3)[C@]3(C(=O)Nc4ccc(C#CC5=CCCCC5)cc43)[C@@H](C(=O)O)[C@H]12 | 159* | -0.24
C=CCNC(=O)[C@H]1[C@@H]2C(=O)O[C@@H](c3ccccc3)[C@@H](c3ccccc3)N2[C@@H](c2ccccc2OCCO)[C@]12C(=O)Nc1ccc(C#Cc3ccc(OC)cc3)cc12 | 14 | 0.019
O=C(NC1CCCC1)C1c2ccccc2Oc2ccccc21 | 0 | /
Cc1cc(C(=O)Nc2cccc3c2O[C@@H](CN(C)Cc2ccc(-c4ccccc4)cc2)[C@H](C)CN([C@H](C)CO)C3=O)n(C)n1 | 78* | 0.16
Cc1ccc(N2C(=O)c3ccccc3C2C(=O)c2ccc(C)cc2O)cc1 (stereo unspecified) | 3 | /
COc1ccc(S(=O)(=O)N(C)C[C@@H]2Oc3c(NC(=O)c4nc5ccccc5s4)cccc3C(=O)N([C@H](C)CO)C[C@@H]2C)cc1 | 25 | -0.15
O=C1CC(C2CCCO2)C(=O)N1c1cccc(C(F)(F)F)c1 (stereo unspecified) | 5 | 5.8*
COc1ccc(Cl)c(OC)c1C(=O)NC(=O)Nc1c(C)cccc1C | 1 | /
COc1ccc(-c2oc3ncn(CC(C)C)c(=N)c3c2-c2ccc(OC)cc2)cc1 | 94* | /
COc1ccc(S(=O)(=O)Nc2ccc3c(c2)C(=O)N([C@H](C)CO)C[C@H](C)[C@H](CN(C)S(=O)(=O)c2ccc(OC)cc2)O3)cc1 | 15 | -0.18
Cc1ccc(N(C)S(=O)(=O)c2cc(Br)cnc2N)cc1 | -3 | /
C=CCNC(=O)[C@H]1[C@@H]2C(=O)O[C@@H](c3ccccc3)[C@@H](c3ccccc3)N2[C@@H](c2ccccc2OCCO)[C@]12C(=O)Nc1ccc(C#CCC(C(=O)OC)C(=O)OC)cc12 | 185* | -0.41
Fc1nc(N2CCOCC2)c2c(c1Cl)Oc1ccccc1O2 | 9 | /
C[C@H]1CN([C@@H](C)CO)C(=O)Cc2cc(NS(=O)(=O)c3cn(C)cn3)ccc2O[C@H]1CN(C)Cc1ccc(-c2ccccc2)cc1 | 95* | 0.011
N=c1c(S(=O)(=O)c2ccccc2)cc2c(=O)n3ccccc3nc2n1C1CCCC1 | 83* | /

Screening data as filed in PubChem.
